{"source": "the supplement of paper PMC11018630", "note": "Structures can show the parent of a compound that is named as a salt. ± gives the standard deviation of the averaged measurements. Whole data set: some 1,100 compounds, median “day of extracellular matrix detachment from plate” near 16, cut for the lowest 2% near 10. The full list was thinned out, with the lowest values kept by preference."}
{"test_system": "RDEB dermal fibroblasts EB71", "experiment": "day of extracellular matrix detachment from plate (days); higher = delayed detachment (less fibrotic matrix)", "details": "compound concentration: 10 uM"}
{"molecule": "Cc1cccc(Cc2c[nH]cn2)c1C", "note": "[Detomidine HCl]", "day of extracellular matrix detachment from plate": "14.7 ± 7.4"}
{"molecule": "O=C(O[C@H]1C[C@H]2CC[C@@H](C1)[N+]21CCCC1)C(O)(c1ccccc1)c1ccccc1", "note": "[Trospium chloride]", "day of extracellular matrix detachment from plate": 12}
{"molecule": "Cc1cccc([C@H](C)c2c[nH]cn2)c1C", "note": "[Dexmedetomidine HCl (Precedex)]", "day of extracellular matrix detachment from plate": "10 ± 1.7"}
{"molecule": "Cc1cccc([C@H](C)c2c[nH]cn2)c1C", "note": "[Dexmedetomidine]", "day of extracellular matrix detachment from plate": 18}
{"molecule": "N[C@@H]1C[C@H]1c1ccccc1", "note": "[Tranylcypromine (2-PCPA) HCl]", "day of extracellular matrix detachment from plate": 13}
{"molecule": "O=C1CC[C@@]2(O)[C@H]3Cc4ccc(O)c5c4[C@@]2(CCN3CC2CC2)[C@H]1O5", "note": "[Naltrexone HCl]", "day of extracellular matrix detachment from plate": "10 ± 1.7"}
{"molecule": "Cc1cccc(C(C)c2c[nH]cn2)c1C", "note": "(stereo unspecified) [Medetomidine HCl]", "day of extracellular matrix detachment from plate": "17 ± 5.2"}
{"molecule": "O=C(O[C@H]1C[N+]2(CCCOc3ccccc3)CCC1CC2)C(O)(c1cccs1)c1cccs1", "note": "[Aclidinium Bromide]", "day of extracellular matrix detachment from plate": "16.7 ± 2.3"}
{"molecule": "C=CCN1CC[C@]23c4c5ccc(O)c4O[C@H]2C(=O)CC[C@@]3(O)[C@H]1C5", "note": "[Naloxone HCl]", "day of extracellular matrix detachment from plate": "17.7 ± 3.5"}
{"molecule": "Cc1ccc(-c2nc3ccc(C)cn3c2CC(=O)N(C)C)cc1", "note": "[Zolpidem]", "day of extracellular matrix detachment from plate": "17.7 ± 1.1"}
{"molecule": "C=C1CC[C@@]2(O)[C@H]3Cc4ccc(O)c5c4[C@@]2(CCN3CC2CC2)[C@H]1O5", "note": "[Nalmefene HCl]", "day of extracellular matrix detachment from plate": 13}
